Where “and” joins values, the source holds several entries; their conditions need not be identical. Identical values can stand only once. Records with an inconclusive call do not appear. Calls of active or inactive are those of the source. How the source made its calls: active means hit-call score of the fitted dose curve at least 0.9, where 1 is the maximum; inconclusive means response in the unintended direction; inactive means score below 0.9.
Columns and labels:
[1] = TOX21_p53_BLA_p2_viability: Viability Assessment in the Tox21 HCT-116 p53 Agonism Beta-lactamase Assay, Phase 2 (AID 2283591);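 further: compound exposure lasted 16 h at 37 °C; actives lower the ATP signal meaning cytotoxicity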
Method in brief: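 Cytotoxicity readout: CellTiter-Glo ATP luminescence, 30 min at room temperature, after the beta-lactamase read. Cells were HCT116 exposed 16 h at 37C to compounds pin-transferred at 217-fold dilution from DMSO stocks.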

[2] = biological target: Cellular tumor antigen p53 (Homo sapiens) (UniProt P04637); experiment: TOX21_p53_BLA_p2_ratio: Tox21 HCT-116 p53 Agonism Beta-lactamase Assay, Ratio, Phase 2 (AID 2283592)
Chain of Cellular tumor antigen p53 (Homo sapiens) (P04637 whole entry, looked up): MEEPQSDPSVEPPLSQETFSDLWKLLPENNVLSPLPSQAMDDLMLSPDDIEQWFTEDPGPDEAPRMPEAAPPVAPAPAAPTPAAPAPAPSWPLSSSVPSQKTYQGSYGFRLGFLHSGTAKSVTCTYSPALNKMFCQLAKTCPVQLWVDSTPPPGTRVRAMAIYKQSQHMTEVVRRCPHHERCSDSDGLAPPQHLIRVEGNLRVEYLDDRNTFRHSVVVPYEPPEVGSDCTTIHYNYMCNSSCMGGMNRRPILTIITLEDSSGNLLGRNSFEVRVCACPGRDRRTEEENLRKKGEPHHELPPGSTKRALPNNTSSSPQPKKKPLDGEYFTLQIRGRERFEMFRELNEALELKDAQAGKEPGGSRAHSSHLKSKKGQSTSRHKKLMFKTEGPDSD
Method in brief: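 In this cell-based reporter format, HCT116 cells were dosed with chemicals delivered from DMSO by 217-fold dilution and incubated 16 h at 37C. Emission at 460 and 530 nm after 2 h CCF4-AM loading provided the ratio, fitted upward versus DMSO.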

[3] = TOX21_p53_BLA_p3_viability: Viability Assessment in the Tox21 HCT-116 p53 Agonism Beta-lactamase Assay, Phase 3 (AID 2283593);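 further: cells exposed to compound for 16 h before reading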
Method in brief: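 Cellular ATP was quantified by CellTiter-Glo luminescence, read after 30 min at room temperature. Beforehand, HCT116 cells (4000/well) received compound 5 h post-seeding, 217-fold diluted from DMSO, then incubated 16 h at 37C.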

[4] = biological target: Cellular tumor antigen p53 (Homo sapiens) (UniProt P04637); experiment: TOX21_p53_BLA_p3_ratio: Tox21 HCT-116 p53 Agonism Beta-lactamase Assay, Ratio, Phase 3 (AID 2283596)
Method in brief: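 HCT116 p53-bla cells (4000/well) given compound in DMSO (217-fold dilution) after 5 h, incubated 16 h at 37C. CCF4-AM substrate 2 h at room temperature; 460/530 nm emission ratio, gain fitted against DMSO.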

[5] = biological target: Cellular tumor antigen p53 (Homo sapiens) (UniProt P04637); experiment: TOX21_p53_BLA_p5_ratio: Tox21 HCT-116 p53 Agonism Beta-lactamase Assay, Ratio, Phase 5 (AID 2283599)
Method in brief: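 Beta-lactamase reporter ratio (blue 460 nm over green 530 nm, 405 nm excitation) after 2 h CCF4-AM loading, in HCT-116 cells exposed 16 h at 37 C to compounds pinned at 217-fold dilution. Increases relative to DMSO baseline scored.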

[6] = biological target: Cellular tumor antigen p53 (Homo sapiens) (UniProt P04637); experiment: TOX21_p53_BLA_p4_ratio: Tox21 HCT-116 p53 Agonism Beta-lactamase Assay, Ratio, Phase 4 (AID 2283601)
Method in brief: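 Signal is the blue/green (460nm/530nm) ratio of cleaved versus uncleaved CCF4-AM substrate, read after 2 h substrate loading. Cells were HCT116 carrying the p53-responsive beta-lactamase reporter, dosed 16 h at 37C, 5% CO2; CellTiter-Glo measured in parallel.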

[7] = TOX21_p53_BLA_p5_viability: Viability Assessment in the Tox21 HCT-116 p53 Agonism Beta-lactamase Assay, Phase 5 (AID 2283600)
Method in brief: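 Compounds, pinned from DMSO at 217-fold dilution, were left on the cells for 16 h. The viability endpoint was ATP content measured by CellTiter-Glo luminescence, where falling signal reflects cytotoxicity.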

Measured: AC50

O=C(O)c1ccc2[nH]cc(CCCCN3CC=C(c4ccccc4)CC3)c2c1
not listed: [7]
inactive: all other assays above

Oc1cccc(Cl)c1
inactive: all assays above

COC(=O)C(c1ccccc1)C1CCCCN1 (stereo not given)
not listed: [7]
inactive: all other assays above

C[C@@H]1CC[C@H]2[C@@H](C)C(=O)O[C@@H]3O[C@@]4(C)CC[C@@H]1[C@]32OO4
inactive: all assays above

CC[n+]1c(-c2ccccc2)c2cc(N)ccc2c2ccc(N)cc21
active: [2] 1.43 µM and 9.38 µM and 2.95 µM | [4] 3.51 µM and 14.1 µM and 6.74 µM | [5] 2.77 µM and 8.85 µM and 4.7 µM | [6] 1.93 µM and 9.2 µM and 3.86 µM
inactive: [1] | [3] | [7]

COC(=O)[C@]12CCC(C)(C)C[C@H]1[C@H]1C(=O)C=C3[C@@]4(C)C=C(C#N)C(=O)C(C)(C)[C@@H]4CC[C@@]3(C)[C@]1(C)CC2
active: [1] 1.83 µM | [2] 29.2 µM | [3] 1.37 µM | [4] 15.3 µM | [5] 31.7 µM | [7] 2.57 µM | [6] 7.4 µM

OCCSCSCCO
inactive: all assays above

O=C(O)CC(Cl)C(=O)O (stereo not given)
active: [2] 57.3 µM
inactive: all other assays above

Clc1ccccc1-c1ccccc1Cl
active: [3] 62.2 µM
not listed: [7]
inactive: all other assays above

O=CC(Br)(Br)Br
active: [2] 82.7 µM | [5] 29.9 µM
not listed: [7]
inactive: all other assays above

C[C@]12CC[C@@H]3c4ccc(OC(=O)N(CCCl)CCCl)cc4CC[C@H]3[C@@H]1CC[C@@H]2O
inactive: [1] | [3]
active: [2] 24.6 µM | [4] 29 µM | [5] 25.2 µM | [6] 31.9 µM

NC1(c2ccccc2)CCCCC1
inactive: all assays above

C1CCC2CCCCC2C1 (stereo not given)
not listed: [7]
inactive: all other assays above

— PubChem BioAssay (EPA / NIEHS)
